Measured values: PubChem BioAssay AID2280 (The Scripps Research Institute Molecular Screening Center, 2010)
Screen size: about 320,000 compounds; about 1,400 (0.44%) were called active.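 The calls were made as follows: active = percent inhibition above a per-plate cutoff, the plate mean of test compounds plus 3 SD (cut at about 30% in these data); inactive = the rest.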 The full list was thinned out, with actives kept by preference.

What follows are compounds tested against Female germline-specific tumor suppressor gld-1 (Caenorhabditis elegans) (UniProt Q17339) (assay: GLD-1/TGE RNA complex disruptors, primary screen, biochemical, fluorescence polarization (AID 2280;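 also: 0% = DMSO wells with GLD-1 and probe and 100% = wells lacking GLD-1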)). Settings: purified GLD-1 + fluorescein TGE RNA, at 5.96 µM, stronger effect = higher value.
Chain of Female germline-specific tumor suppressor gld-1 (Caenorhabditis elegans) (Q17339 whole entry, looked up): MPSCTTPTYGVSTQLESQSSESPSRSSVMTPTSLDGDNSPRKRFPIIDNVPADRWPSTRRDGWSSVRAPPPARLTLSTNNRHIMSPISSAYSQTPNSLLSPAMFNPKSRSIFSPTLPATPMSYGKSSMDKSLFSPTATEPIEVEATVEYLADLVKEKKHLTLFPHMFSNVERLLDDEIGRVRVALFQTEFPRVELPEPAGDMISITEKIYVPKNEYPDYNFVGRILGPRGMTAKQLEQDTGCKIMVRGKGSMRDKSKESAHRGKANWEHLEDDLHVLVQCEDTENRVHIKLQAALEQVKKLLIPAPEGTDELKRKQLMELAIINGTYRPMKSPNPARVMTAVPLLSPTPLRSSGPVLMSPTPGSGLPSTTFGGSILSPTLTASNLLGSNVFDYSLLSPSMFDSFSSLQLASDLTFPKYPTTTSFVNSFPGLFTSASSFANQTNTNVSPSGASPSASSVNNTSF

SMILES | inhibition
Cc1cccc(N=Nc2c(O)[nH]c3ccc(F)cc23)c1 | 67.5% (active)
FC(F)(F)c1cccc(Nc2ncnc3ccccc23)c1 | 8.73% (inactive)
O=C(OCCOCn1cc(Br)c(=O)[nH]c1=O)c1ccccc1 | 5.67% (inactive)
Cc1cc(N2C(=O)C(O)=C(C(=O)c3ccc(C)o3)C2c2ccc(OCc3ccccc3)cc2)no1 (stereo not given) | 12.7% (inactive)
O=C(C1=C(O)C(=O)N(CCOCCO)C1c1ccccn1)c1cccs1 (stereo not given) | 5.95% (inactive)
COC(=O)c1ccc(SCc2ccccc2)nc1 | -5.64% (inactive)
CNC(=O)c1[nH]cnc1C(=O)N[C@@H](CC(C)C)C(=O)OCc1ccccc1 | 10.1% (inactive)
COC(=O)c1c(NC(=O)CN2CCN(S(=O)(=O)c3ccccc3[N+](=O)[O-])CC2)sc2c1CCC(C)C2 (stereo not given) | 1.69% (inactive)
Cc1ccc(NC(=O)C(C)c2cccc(C(=O)c3ccccc3)c2)cc1 (stereo not given) | 2.46% (inactive)
COc1ccccc1CNC(=O)c1ccc(Cl)c(S(=O)(=O)N2CCCC2)c1 | 0.54% (inactive)
CCSc1nc2sc3c(c2c(=O)[nH]1)CC(C)(C)OC3 | -5.06% (inactive)
O=S(=O)(c1ccc(Cl)s1)N1CCC2(CC1)OCCO2 | -2.17% (inactive)
COC(=O)CSc1nc2ccccc2c(=O)n1Cc1ccccc1 | -3.39% (inactive)
Cc1ccc(S(=O)(=O)N2CCC3(CC2)OCCO3)c(C)c1 | -2.29% (inactive)
COc1ccc(OC)c(C(=O)c2ccc(C(=O)N3CCN(Cc4csc(C)n4)CC3)cc2)c1 | -0.78% (inactive)
COc1ccc(/C=C/C(=O)c2cc(Br)ccc(=O)c2O)cc1 | -9.08% (inactive)
Cc1[nH]c2ccccc2c1CCN(Cc1cccs1)C(=S)NC(C)(C)C | 5.63% (inactive)
Cc1csc(/N=C/N(C)C)c1C#N | 7.85% (inactive)
Cc1ccc2nc(N3C(=O)C(O)=C(C(=O)c4ccco4)C3c3cccc(O)c3)sc2c1 (stereo not given) | 0.27% (inactive)
COc1ccccc1N1CC(C(=O)NCCN2C(=O)S/C(=C\c3cccnc3)C2=O)CC1=O (stereo not given) | 4.79% (inactive)
N#C[C@]1(S(=O)(=O)c2ccccc2)C[C@@H]2ON=C(c3cccc(Br)c3)[C@@H]2C1 | -1.68% (inactive)
Cc1cc(=O)oc2cc(OCC3CC(c4ccccc4Cl)=NO3)ccc12 (stereo not given) | 4.3% (inactive)
CCOC(=O)C(Cc1ccccc1)NC(=O)CCC(=O)c1ccc(OC)cc1 (stereo not given) | 2.6% (inactive)

SMILES | inhibition
COc1ccc(C2C=C(c3ccc(Br)cc3)Nc3nc(NS(C)(=O)=O)nn32)cc1 (stereo not given) | 155% (active)
O=C(O)c1cc(Cl)c(Cl)cc1C(=O)Nc1cccc2ncccc12 | 7.15% (inactive)
O=C(NC1CCCC1)C(=O)c1c[nH]c2ccccc12 | 6.85% (inactive)
COc1ccc(-c2nc(CS(=O)CC(=O)NCc3ccccn3)c(C)o2)cc1 (stereo not given) | 81.7% (active)
CC(C)OC(=O)CN1C(=O)C(=O)c2ccccc21 | -0.34% (inactive)
N[C@@H](Cc1ccccc1)C(=O)N1CCOCC1 | 10.2% (inactive)
COc1ccccc1C1CCN(c2ccc([N+](=O)[O-])cn2)CC1 | 3.13% (inactive)
CC1CCCCC1NC(=O)Cn1c(=O)cnc2ccccc21 (stereo not given) | -4.13% (inactive)
CCCCc1ccc(S(N)(=O)=O)cc1 | 6.14% (inactive)
O=C(Nc1ccccc1)N1CCN(C(=O)Nc2ccccc2)CC1 | 3.08% (inactive)
COc1cc2c(cc1NC(=O)COC(=O)/C=C/c1ccccc1)oc1ccccc12 | 1.91% (inactive)
COc1cc2c(-c3ccc4c(c3)OCO4)c(-c3ccsc3)oc(=O)c2cc1OC | 0.87% (inactive)
COc1ccc(CCNS(=O)(=O)c2cc3c(cc2C)NC(=O)CO3)cc1OC | 5.55% (inactive)
Cc1nn(C(=O)c2ccoc2C)c(N)c1-c1ccccc1 | 126% (active)
O=[N+]([O-])c1ccc(F)cc1Oc1nc(-c2cccnc2)nc2ccccc12 | -1.37% (inactive)
Cc1ccc(S(=O)(=O)N2CCOCC2)cc1C(=O)OC1CCCCC1=O (stereo not given) | -3.51% (inactive)
O=C(c1cc(COc2ccc(F)cc2F)on1)N1CCOCC1 | -0.95% (inactive)
CCN1CC=C2C(C#N)=C(N)C(C#N)(C#N)[C@H](c3ccoc3)[C@H]2C1 | 106% (active)
CC(NC(=O)c1ccco1)c1ccc2c(c1)OCO2 (stereo not given) | -0.47% (inactive)
CS(=O)(=O)c1ccc(C(=O)NNC(=O)c2cccs2)cc1 | 1.25% (inactive)
O=C(COC(=O)Cn1cnc2ccccc21)Nc1cccc2c1C(=O)c1ccccc1C2=O | 78.6% (active)
CCN(C[C@H]1N[C@@](CC)(C(=O)OC)[C@H]2C(=O)N(Cc3ccccc3)C(=O)[C@@H]12)S(=O)(=O)c1ccc(C(F)(F)F)cc1 | 7.64% (inactive)
Cc1ccc(/C=N/NC(=O)CSc2nc3ccccc3o2)cc1 | 13.4% (inactive)

SMILES | inhibition
COC(=O)c1cc(C(=O)N(Cc2ccccc2)c2ccccn2)cc([N+](=O)[O-])c1 | 3.82% (inactive)
Cc1cccc(N2C(=O)SC(SC(=Nc3ccccc3)Nc3ccccc3)C2=O)c1 (stereo not given) | 10.3% (inactive)
N#CC1=C(N)C(C#N)(C#N)[C@H](c2ccsc2)[C@H]2COCC=C12 | 34.7% (active)
COc1ccc(C)cc1S(=O)(=O)N1CCN(S(=O)(=O)c2cc(C(=O)O)ccc2C)CC1 | -3.62% (inactive)
O=C(C1=C(O)C(=O)N(c2ncccn2)C1c1cccs1)c1ccco1 (stereo not given) | 110% (active)
CC(C)(C)CN1CCNC(=O)C1CC(=O)NC1Cc2ccccc2C1 (stereo not given) | 8.53% (inactive)
CC1OC2C(OC1C)N(S(C)(=O)=O)CCN2S(C)(=O)=O (stereo not given) | 3.56% (inactive)
O=C(OCC1OC(Oc2ccc(O)cc2)C(O)C(O)C1O)c1ccccc1 (stereo not given) | 2.13% (inactive)
COc1ccccc1-n1c(SCC(=O)Nc2cccc(C(=O)O)c2)nnc1-c1ccccc1O | 6.18% (inactive)
CC(C)OC(=O)C(C#N)c1nc2ccccc2nc1N1CCN(Cc2ccccc2)CC1 (stereo not given) | 6.85% (inactive)
O=c1[nH]c(=O)c2nc3ccccc3nc2[nH]1 | 48.7% (active)
CSc1c(SCc2ccccc2)cnn(Cc2ccccc2)c1=O | 140% (active)
CCOCCOCCC(C(=O)O)P(=O)(c1ccccc1)c1ccccc1 (stereo not given) | 6.44% (inactive)
O=C(NCc1cccs1)C(=O)NCC1OCCCN1S(=O)(=O)c1ccc(F)cc1 (stereo not given) | 1.56% (inactive)
COc1ccc(C(C(=O)NC(C)(C)C)N(Cc2ccc(F)cc2)C(=O)CCC(=O)Nc2cc(C)on2)cc1 (stereo not given) | 3.47% (inactive)
CNC(=S)NNC(=O)c1oc2nc(-c3ccccc3)cc(-c3ccco3)c2c1N | 38.9% (active)
CCN1CCC2(CC1)N=C(c1ccc(F)cc1)C(=S)N2C(=O)c1ccc(C)cc1 | 7.8% (inactive)
O=C(c1ccc(F)c(S(=O)(=O)N2CCOCC2)c1)N(CCc1ccccc1)Cc1ccccc1 | 18.5% (inactive)
O=C1c2ccccc2-c2ncnc3c(N4CCOCC4)cc(N4CCOCC4)c1c23 | 47.9% (active)
CN(C)C=NC(=O)c1cccn1-c1ncc(C(F)(F)F)cc1Cl | 3.24% (inactive)
COc1ccc(C(C)=O)cc1COC(=O)Cn1cnc2ccccc2c1=O | -1.6% (inactive)
O=C1CCC(=O)N(c2ccccc2)N1 | 3.62% (inactive)
Cn1cnnc1SCc1nnc(-c2ccccc2Br)o1 | -10.8% (inactive)

SMILES | inhibition
COc1cccc(Nc2ncccc2C(=O)O)c1 | 3.26% (inactive)
CCN1CCC2(CCN(Cc3cn[nH]c3-c3ccc(OC)c(F)c3)C2)C1 (stereo not given) | 6.39% (inactive)
CC(C)(C)c1ccc(Cn2nnc3c(=O)[nH]c(C4CCCN(C(=O)c5ccco5)C4)nc32)cc1 (stereo not given) | 4.28% (inactive)
N#C/C(=C/c1cccc([N+](=O)[O-])c1)c1nnc2n1CCCCC2 | -1.89% (inactive)
CCCN(CC(=O)Nc1ccccc1OC)C(=O)CCC(=O)c1ccc(F)cc1 | 54.8% (active)
COC(=O)c1sc(NC(=S)NC(=O)c2ccc(C)cc2)nc1C | 60.9% (active)
CCOCC(=O)NCc1ccc2c(c1)cc(C)n2C | 25.6% (inactive)
CC1(C)CCc2nc(SCc3ccccc3)c(C#N)cc2C1 | 6.74% (inactive)
C[C@H](CO)N1C[C@H](C)[C@@H](CN(C)Cc2ccc(-c3ccccc3)cc2)Oc2ccc(NC(=O)Cn3cnnn3)cc2C1=O | 2.45% (inactive)
O=c1[nH]cccc1-c1nc2ccccc2n1Cc1ccc(Cl)cc1 | 45% (active)
CCCn1c(C2CCCN2c2nc(-c3ccc(OC)cc3)cs2)nc2ccccc21 (stereo not given) | 9.35% (inactive)
C=CCOc1cccc(C2C(C(=O)c3ccc(C)o3)=C(O)C(=O)N2c2nnc(C)s2)c1 (stereo not given) | 91.3% (active)
Cc1c(CN2CCCCC2)c(O)n(CCO)c(=O)c1C#N | 7.69% (inactive)
Cc1ccc(CNC(=O)C2CCCN2S(=O)(=O)c2ccc3c(c2)C(C)(C)C(=O)N3C)cc1 (stereo not given) | -3.08% (inactive)
CCC(=O)Nc1ccc(S(=O)(=O)Nc2c(NC)c3ccccc3oc2=O)cc1 | 0.71% (inactive)
CC1(C)Cc2c(C#N)c(SCc3nc4ccccc4[nH]3)nc(N3CCOCC3)c2CO1 | -7.37% (inactive)
N#C/C(=C(\O)C(F)(F)F)c1nnc2n1CCCCC2 | 51.1% (active)
CCCOc1ccc(N2C(=O)CC(N(CCc3ccc(S(N)(=O)=O)cc3)C(C)=O)C2=O)cc1 (stereo not given) | -1.23% (inactive)
CC(C)c1nc2sc3c(c2c(=O)n1N)CC(C)(C)OC3 | 2.68% (inactive)
CC1=C(C(=O)OCc2ccccc2)C(c2ccco2)n2ncnc2N1 (stereo not given) | 0.86% (inactive)
Cc1cc(N2CCN(S(=O)(=O)c3ccc(C)c(C)c3)CC2)c2ccccc2n1 | 1.62% (inactive)
